# According to the supplement of paper PMC12636033:
# ± gives the standard deviation of the averaged measurements. The full ranking holds about 33,000 sequences; the median of “E-score (rank enrichment, -0.5 to 0.5)” is about -0.0075, and the highest 2% start at about 0.23. The list comes from a sample in which the highest values are over-represented; it also holds similar and randomly drawn sequences.
# System: WT Max(13-93) synthetic (M65Nle)
# Experiment: PBM 8-mer E-score (E-score (rank enrichment, -0.5 to 0.5)); higher = stronger preferential binding
# Experimental: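 Protein binding microarray (universal PBM chip covering all 10-mers in fixed probe flanks) with chemically synthesized human Max(13-93) bHLH-LZ analogs (not full-length Max) bearing noncanonical residues (hArg, Tha, Aib, Nle at 65) and aromatic Cys staples. Read-out per 8-mer (and its reverse complement): E-score (rank-based enrichment, -0.5 to 0.5) and Z-score of median probe intensity.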
row,Sequence,PBM 8-mer E-score
1,CAACTGCA,-9e-05 ± 0.065
2,CCGCCTCA,-0.108 ± 0.14
3,TGGACGAA,0.138 ± 0.011
4,GGAAAAGA,0.0579 ± 0.031
5,CACCATTA,-0.0432 ± 0.14
6,ATATTCAC,0.234 ± 0.022
7,ACAGTCCG,-0.0248 ± 0.0053
8,CATTTGAC,0.0512 ± 0.021
9,AGCATGTG,0.295 ± 0.0053
10,CAAAAAGC,-0.0124 ± 0.093
11,ATATTAAA,0.24 ± 0.03
12,CCATTAGA,-0.222 ± 0.029
13,CCATTGGG,-0.154 ± 0.1
14,AAATCGAT,-0.116 ± 0.11
15,ATGTAACG,0.0739 ± 0.012
16,AAATGTTA,0.127 ± 0.032
17,CTATATCC,0.135 ± 0.012
18,AATAATAC,0.211 ± 0.029
19,CTTTTTCA,0.144 ± 0.055
20,CTGAACGC,-0.243 ± 0.0048
21,CATGCATC,0.101 ± 0.018
22,AACGTGGT,0.282 ± 0.0092
23,GAGCATGA,0.205 ± 0.03
24,CATCATAA,0.168 ± 0.045
25,AACAATAT,0.252 ± 0.089

row,Sequence,PBM 8-mer E-score
1,ACATGTCA,0.204 ± 0.057
2,AGGAAAAT,0.102 ± 0.051
3,AATCACGC,0.188 ± 0.042
4,ATATTTAA,0.302 ± 0.021
5,CCTACACG,-0.0643 ± 0.072
6,GATACAAA,0.0639 ± 0.0017
7,TAAAATAA,0.15 ± 0.0044
8,CCAGCCGA,-0.272 ± 0.029
9,CATATAAG,0.21 ± 0.012
10,CAAACGGC,-0.279 ± 0.026
11,GATCCACC,-0.171 ± 0.058
12,AGGATATC,0.084 ± 0.03
13,GGTGGTAA,0.11 ± 0.1
14,CACGCATG,0.184 ± 0.066
15,ACATGTAA,0.317 ± 0.0085
16,CGTGCACA,0.176 ± 0.0077
17,AGCACATC,0.0162 ± 0.041
18,GAAACAAC,0.034 ± 0.041
19,AAAACAAT,0.259 ± 0.0082
20,ACATGGTG,0.233 ± 0.045
21,ACACCGCA,-0.148 ± 0.046
22,CCCGCTAC,0.047 ± 0.0079
23,CACCACCA,-0.0146 ± 0.046
24,CATGATAA,0.296 ± 0.039
25,GATGAATC,-0.0452 ± 0.013

row,Sequence,PBM 8-mer E-score
1,ATGCAACG,0.0584 ± 0.039
2,ATTTCAAG,0.112 ± 0.2
3,ACGCGGAC,0.112 ± 0.0026
4,CAAATACG,0.138 ± 0.086
5,CTAGTGGC,-0.019 ± 0.044
6,ATAAATTA,0.324 ± 0.038
7,AGGCGTCC,-0.0473 ± 0.0037
8,AATACAAA,0.288 ± 0.024
9,AAATTCGG,0.0747 ± 0.038
10,AATGCGTA,0.0374 ± 0.047
11,ACGATATG,0.0765 ± 0.093
12,AGGATGTG,-0.105 ± 0.014
13,GACGACAA,0.0432 ± 0.014
14,CATGCCCA,0.00676 ± 0.079
15,ACATGCGT,0.313 ± 0.081
16,ATATGTTC,0.179 ± 0.0093
17,ACATGTAT,0.341 ± 0.019
18,AACGTTTA,0.146 ± 0.049
19,AAACGCAG,-0.069 ± 0.017
20,AGTCACAC,0.0956 ± 0.0018
21,TGCTACCA,0.081 ± 0.0046
22,AATAAAAG,0.206 ± 0.037
23,ACATAAAA,0.192 ± 0.085
24,CAGTGAAC,0.0267 ± 0.035
25,ACGTGACG,0.321 ± 0.039

row,Sequence,PBM 8-mer E-score
1,ACTAAAAT,0.073 ± 0.087
2,ACATGAAG,0.0102 ± 0.026
3,ATCACGTA,0.174 ± 0.1
4,AACATGGT,0.052 ± 0.061
5,AGGCTAGG,0.0514 ± 0.046
6,ATGGTCCA,-0.0964 ± 0.052
7,TCGCTGAA,-0.0377 ± 0.086
8,AATGTGAA,0.181 ± 0.089
9,CATGACAA,0.196 ± 0.036
10,ACTCTCTG,-0.0092 ± 0.11
11,ACCACTCC,0.0165 ± 0.045
12,CCCATGCG,0.187 ± 0.058
13,CAAGCATG,0.24 ± 0.053
14,CCACGTTC,0.0954 ± 0.045
15,CATACACG,0.238 ± 0.086
16,CCTAAACG,-0.145 ± 0.043
17,GAAACGGC,0.0668 ± 0.011
18,AGTTATTA,0.245 ± 0.038
19,GACGTGGC,-0.0348 ± 0.019
20,ATATACAG,0.234 ± 0.0072
21,ATTATATG,0.176 ± 0.035
22,AATATACT,0.104 ± 0.069
23,ACACACGC,0.208 ± 0.02
24,GTGTCCGA,-0.00187 ± 0.12
25,CCAAACAG,-0.0488 ± 0.037

row,Sequence,PBM 8-mer E-score
1,GTTTCCGA,0.0231 ± 0.1
2,GGTATTTA,0.0645 ± 0.18
3,CGACGTGA,0.0688 ± 0.0071
4,AACGTGAA,-0.0163 ± 0.062
5,ATCTTTCG,0.0243 ± 0.034
6,CAGGTTCC,-0.228 ± 0.077
7,ATATGACA,0.263 ± 0.014
8,GAAGACAA,-0.00129 ± 0.039
9,GATATTAA,0.029 ± 0.025
10,ATGACACC,0.159 ± 0.048
11,CATAATGA,0.172 ± 0.059
12,ACAAATGT,0.277 ± 0.073
13,GATAAACA,0.138 ± 0.13
14,ACGCATGA,0.127 ± 0.021
15,CATGCCGC,0.0835 ± 0.051
16,AATTACAA,0.251 ± 0.026
17,CAGCATAG,-0.0673 ± 0.062
18,CACGCGAG,0.0779 ± 0.018
19,GGGTGTTA,-0.0337 ± 0.14
20,AACGCATG,0.305 ± 0.042
21,AGATAATC,-0.146 ± 0.023
22,CCGTGATA,-0.0612 ± 0.11
23,GGCGCCAC,-0.0393 ± 0.073
24,GTGCTTGA,-0.0248 ± 0.16
25,GCGATGTA,-0.0179 ± 0.03

row,Sequence,PBM 8-mer E-score
1,CGTATTTA,0.285 ± 0.056
2,CCCATGGG,-0.0583 ± 0.12
3,AAACAAAT,0.275 ± 0.05
4,ATTTTCAC,-0.017 ± 0.0034
5,GCCATACA,0.0396 ± 0.039
6,CGTTATCA,0.044 ± 0.015
7,CCGGCACG,-0.00989 ± 0.099
8,AGCCGTCA,-0.0749 ± 0.036
9,CTTGCCCC,-0.0869 ± 0.1
10,AACATGTT,0.137 ± 0.042
11,AGTTATTG,0.127 ± 0.066
12,CCGTTTAC,0.0331 ± 0.077
13,ATAAAGCA,0.264 ± 0.046
14,TATATTCA,0.151 ± 0.15
15,TCATGTAA,0.148 ± 0.0053
16,GTTAATTA,0.13 ± 0.14
17,AGACAACG,0.246 ± 0.068
18,AACCCCAT,0.00208 ± 0.027
19,ATCACACG,0.199 ± 0.029
20,CTATAAAA,0.0799 ± 0.029
21,ACCGGCAC,0.0185 ± 0.12
22,CAAAATGG,0.116 ± 0.0099
23,ACTACACA,0.306 ± 0.067
24,CCATATAA,0.174 ± 0.02
25,GAATAACA,0.242 ± 0.094

row,Sequence,PBM 8-mer E-score
1,AACAATTG,0.128 ± 0.05
2,ATGTGTAG,0.25 ± 0.041
3,AAAATATA,0.254 ± 0.032
4,TGCGTTAA,-0.0126 ± 0.025
5,AAGTGATC,0.00227 ± 0.17
6,ACAATGAG,0.137 ± 0.029
7,AGGTTTAA,0.0368 ± 0.0029
8,CGCATGCA,0.175 ± 0.029
9,GAATGACA,0.0853 ± 0.076
10,AAGAACAT,0.2472 ± 0.0023
11,AAAGATAA,0.234 ± 0.029
12,CAATATGA,0.183 ± 0.027
13,CCGTGTTA,0.145 ± 0.056
14,AAATCCAT,0.2404 ± 0.0018
15,CACATGCC,0.258 ± 0.024
16,AAAGTACG,0.0681 ± 0.065
17,ACGCCTTA,-0.0494 ± 0.025
18,AGCGTGCA,0.285 ± 0.03
19,AACGCAAA,-0.144 ± 0.021
20,ACCCCGCG,-0.0797 ± 0.15
21,GGTGTTTA,-0.0165 ± 0.02
22,CACATGAA,0.1797 ± 0.00019
